Drawing on PubChem BioAssay (EPA / NIEHS), this text covers outcome and AC50 for 38 compounds.

Where “and” joins values, the source holds several entries; their conditions need not be identical. Equal values may be shown once. More than one record can exist for a structure, and the calls need not agree. Calls of active or inactive are those of the source. The calls were made as follows: active = hit-call score of the fitted dose curve at least 0.9, where 1 is the maximum; inactive = score below 0.9.

Read-out in this assay: Pselectin, SELP (gene 6403)
As to the kind of experiment: BSK_4H_Pselectin: BioMAP Diversity Plus: 4H Assay for Pselectin Biomarker Activity (AID 2283026). As to conditions: primary human endothelial cells (HUVEC); actives raise or lower the signal. The method, then:
BSK_4H is a cell-based, multiplexed-readout assay that uses umbilical vein endothelium, a human vascular primary cell, with measurements taken at 24 hours after chemical dosing in a 96-well plate.BSK_4H_Pselectin is an assay component measured in the BSK_4H assay. It measures P-Selectin antibody related to regulation of gene expression using ELISA technology.Data from the assay component BSK_4H_Pselectin was analyzed into 1 assay endpoint. This assay endpoint, BSK_4H_Pselectin, was analyzed with bidirectional fitting relative to DMSO as the negative control and baseline of activity. Using a type of binding reporter, gain or loss-of-signal activity can be used to understand changes in the signaling as they relate to the gene SELP. Furthermore, this assay endpoint can be referred to as a primary readout, because this assay has produced multiple assay endpoints where this one serves a signaling function. To generalize the intended target to other relatable targets, this assay endpoint is annotated to the cell adhesion molecules intended target family, where the subfamily is selectins.
The levels of cell surface (or secreted, indicated by the prefix "s") biomarker endpoints were measured by ELISA. Overt cytotoxicity to cells in confluent adherent cultures (all systems other than the BT system) was assessed by measuring total protein levels using sulforhodamine B (SRB) staining in parallel cultures at the time of biomarker measurements, indicated as SRB endpoints. For proliferation assays for adherent cell types, individual cell types are cultured at sub-confluence and relative cell numbers quantified by SRB staining at time points optimized for each system (48 h: 3C and CASM3C systems; 72 h: BT and HDF3CGF systems; 96 h: SAg system). SRB was performed by staining cells with 0.1% SRB after fixation with 10% TCA and reading wells at 560 nm.Viability and proliferation of PBMC (T cells) was quantified by Alamar Blue reduction for the SAg and BT systems. For PBMC viability (referred to as PBMC Cytotoxicity within the assay endpoint names), cells were plated (75,000/well in a 96-well plate) and then chemical samples added for 1 h before addition of activators, SEB and TSST-1 (20 ng/mL final concentration each). Cells were incubated for 90 h. Then, Alamar Blue (20 uL/well) (Invitrogen, Cat DAL1100) was added for 6 h, and the plates were read with a fluorescence microplate reader at 546/580 nm (excitation/emission). For PBMC proliferation, cells were plated and activated as above but incubated for only 16 h prior to addition of Alamar Blue. Plates were read after 6 h.
On to `CC(C)C1(C)N=C(c2nc3ccccc3cc2C(=O)O)NC1=O` (stereo not given), for which the outcome was inactive.

With `CCOc1cc(Oc2ccc(C(F)(F)F)cc2Cl)ccc1[N+](=O)[O-]`, the result was inactive.

For `CCCCOC(=O)c1ccccc1C(=O)OCCCC`, the result was inactive.

With `O=C(O)COc1nc(Cl)c(Cl)cc1Cl`, the result was inactive.

Regarding `CC(C)Oc1cc(-n2nc(C(C)(C)C)oc2=O)c(Cl)cc1Cl`, the concentration at half-maximal activity (AC50) was 29.3 µM (active).

Regarding `COC(=O)c1ccccc1C(=O)OC`, the outcome was inactive.

Take `C=CCC1=C(C)[C@@H](OC(=O)[C@@H]2[C@@H](C=C(C)C)C2(C)C)CC1=O`: the AC50 was 31.6 µM (active).

Turning to `COP(=S)(OC)Oc1nc(Cl)c(Cl)cc1Cl`, the concentration at half-maximal activity (AC50) is 20 µM (active).

Consider `COC(=O)C=C(C)OP(=O)(OC)OC`, for which the result was inactive.

Regarding `COC(=O)N(OC)c1ccccc1COc1ccn(-c2ccc(Cl)cc2)n1`, the AC50 was 20 µM (active).

For `N#CC(CCc1ccc(Cl)cc1)(Cn1cncn1)c1ccccc1` (stereo not given), the outcome was inactive.

For `CCCCNC(=O)OCC#CI`, the AC50 was 12.8 µM (active) and 16.1 µM (active).

For `CC1COC(Cn2cncn2)(c2ccc(Oc3ccc(Cl)cc3)cc2Cl)O1` (stereo not given), the AC50 is 24.7 µM (active).

Take `CCNc1nc(Cl)nc(NC(C)C)n1`: the outcome was inactive.

Consider `COc1nc(C)nc(NC(=O)NS(=O)(=O)c2ccccc2CCC(F)(F)F)n1`, for which the result was inactive.

Turning to `Cc1ccc(-c2c(Cl)nc(C#N)n2S(=O)(=O)N(C)C)cc1`, the AC50 was 17.7 µM (active).

As to `CNC(=S)S`, the result was inactive.

In the case of `CO/C=C(/C(=O)OC)c1ccccc1Oc1cc(Oc2ccccc2C#N)ncn1`, the AC50 is 31.7 µM (active) and 21.1 µM (active); the outcome was inactive.

In the case of `CCCC1COC(Cn2cncn2)(c2ccc(Cl)cc2Cl)O1` (stereo not given), the result was inactive.

As to `COc1cnc(OC)n2nc(NS(=O)(=O)c3c(OCC(F)F)cccc3C(F)(F)F)nc12`, the result was inactive.

`COc1ccc(C(c2ccc(OC)cc2)C(Cl)(Cl)Cl)cc1`: the AC50 is 33.4 µM (active).

With `CCNc1nc(Cl)nc(NCC)n1`, the result was inactive.

With `C=CC1(C)OC(=O)N(c2cc(Cl)cc(Cl)c2)C1=O` (stereo not given), the outcome was inactive.

Take `N#Cc1cc(Br)c(O)c(Br)c1`: the AC50 is 16.5 µM (active).

As to `CCON=C(CC)C1=C(O)CC(c2c(C)cc(C)cc2C)CC1=O` (stereo not given), the result was inactive.

As for `O=C(O)c1nc(Cl)ccc1Cl`, the outcome was inactive.

Consider `CCOP(=S)(OCC)SCn1c(=O)oc2cc(Cl)ccc21`, for which the AC50 was 29.6 µM (active).

As to `CS/C(C)=N/OC(=O)N(C)SN(C)C(=O)O/N=C(\C)SC`, the AC50 was 19.9 µM (active).

As to `C#CCOS(=O)OC1CCCCC1Oc1ccc(C(C)(C)C)cc1` (stereo not given), the AC50 was 3.97 µM (active).

For `CNC(=O)ON=CC(C)(C)SC`, the result was inactive.

As to `CCCCC(CC)COC(=O)c1ccccc1C(=O)OCC(CC)CCCC` (stereo not given), the AC50 was 15.6 µM (active).

`COP(N)(=O)SC` (stereo not given): the result was inactive.

Regarding `C=CCC1=C(C)C(OC(=O)C2C(C=C(C)C)C2(C)C)CC1=O` (stereo not given), the outcome was inactive; the AC50 is 34.9 µM (active) and 33 µM (active) and 33.2 µM (active).

For the compound `N#Cc1nn(-c2c(Cl)cc(C(F)(F)F)cc2Cl)c(N)c1S(=O)C(F)(F)F` (stereo not given), the AC50 was 20 µM (active).

`CN(C)C(=S)SSC(=S)N(C)C`: the AC50 was 14 µM (active).

Turning to `CCCN(CCC)c1c([N+](=O)[O-])cc(S(N)(=O)=O)cc1[N+](=O)[O-]`, the AC50 was 34.2 µM (active) [middle of 4 runs].

Regarding `CC(C)(C)c1ccc(CSc2cnn(C(C)(C)C)c(=O)c2Cl)cc1`, the AC50 is 11.1 µM (active).

With `CON(C)C(=O)Nc1ccc(Cl)c(Cl)c1`, the result was inactive.

In general, AC50 refers to the concentration at which the activity in the assay is half-maximal.
